CHRM1 antagonist: antagonists of human M1 muscarinic receptor; P11229; CHO-K1 hM1, Fluo-8 calcium fluorescence, ACh EC80 antagonist; inhibition, % at 3 µM; 1.3% of 360,000 active;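 active = percent inhibition above its own plate's cutoff, namely the mean of that plate's compound wells plus 3 SD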;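 note: peak over basal fluorescence ratio during 140 s after agonist addition; 0% = ACh EC80 plus DMSO and 100% = DMSO alone without agonist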
Target sequence (P11229 whole entry, looked up): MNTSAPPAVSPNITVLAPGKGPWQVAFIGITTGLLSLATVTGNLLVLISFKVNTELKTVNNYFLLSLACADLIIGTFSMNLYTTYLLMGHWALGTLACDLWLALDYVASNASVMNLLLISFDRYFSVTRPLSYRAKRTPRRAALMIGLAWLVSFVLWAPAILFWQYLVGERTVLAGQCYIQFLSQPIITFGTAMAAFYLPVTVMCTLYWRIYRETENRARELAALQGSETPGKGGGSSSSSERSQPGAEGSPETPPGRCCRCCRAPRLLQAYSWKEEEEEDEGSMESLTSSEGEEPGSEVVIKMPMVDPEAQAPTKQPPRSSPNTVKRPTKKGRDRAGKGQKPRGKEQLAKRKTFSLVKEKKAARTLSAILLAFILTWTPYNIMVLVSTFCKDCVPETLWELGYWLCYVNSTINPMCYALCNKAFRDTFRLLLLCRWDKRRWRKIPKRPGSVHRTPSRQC
M1 PAM parental: nonselective activator or artifact in parental CHO-K1 calcium assay; ATP EC20, Fluo-8 calcium fluorescence; 0% at ATP EC20, 100% at ATP max; activation, % at 3 µM; 0.02% of 360,000 active; AID 602247;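 active = activation above the run cutoff, the mean activation of all test compounds plus 3 SD, cut at about 40% in these data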;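 note: peak over basal fluorescence ratio in a 140 s read after ATP addition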
M1 PAM: human CHRM1 positive allosteric modulation; P11229; CHO-K1 hM1, Fluo-8 calcium fluorescence, ACh EC20; 0% = ACh EC20, 100% = maximal ACh; 0.088% of 360,000 active; activation, % at 3 µM; in the data active = activation above about 19%, passing the limit was not always enough
CHRM1 agonist: agonists of human M1 muscarinic receptor; 0.33% of 360,000 active; P11229; activation, % at 3 µM; CHO-K1 hM1, Fluo-8 calcium fluorescence, agonist mode; 0% DMSO, 100% acetylcholine EC100;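 active = activation above the run's mean compound activation plus 3 SD, cut at about 16% in these data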;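 note: peak over basal fluorescence ratio within a 140 s kinetic read after compound addition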
CHO-K1 Ca ag: M1 agonist counterscreen hit in parental CHO-K1 cells; 0.48% of 360,000 active; activation, % at 3 µM; Fluo-8 calcium fluorescence; scaled to maximal ATP response, vehicle zero; in the data active = activation above about 15%;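 note: untransfected CHO-K1 host cells lacking M1 receptor as counterscreen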
CHO-K1 Ca antag: M1 antagonist counterscreen hit in parental CHO-K1 cells | ATP-induced calcium, Fluo-8 fluorescence | inhibition, % at 3 µM | 0.6% of 360,000 active | AID 602250;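 active = inhibition above a per-plate cutoff, the plate's mean sample inhibition plus 3 SD, cut at about 24% in these data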;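 note: 0% = DMSO plus EC80 ATP and 100% = DMSO alone without ATP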
* hit, by the source's call; · = not tested or not shown. In the library only some 2.4% were active in any assay of this set; here they are far more common.

SMILES	CHRM1 antagonist	M1 PAM parental	M1 PAM	CHRM1 agonist	CHO-K1 Ca ag	CHO-K1 Ca antag
CCn1cc(C(=O)NCCCN2CCC(C)CC2)c(=O)c2cc(S(=O)(=O)N(C)C3CCCCC3)ccc21	37.9*	-10.1	-15.7	-6.4	-0.4	10.7
NC(=O)CSc1nc2ccccc2n1Cc1ccccc1	-12.0	17.2	14.3	-7.7	22.5*	0.1
CN(Cc1ccccc1)C(=O)c1cccc(NC(=O)Cc2ccc([N+](=O)[O-])cc2)c1	16.2	-5.3	-23.4	-7.7	10.2	-5.5
FC(F)Oc1ccc(NC(=S)NC2CCSc3ccccc32)cc1 (stereo not given)	86.9*	-4.1	-23.7	0.1	14.6	20.2
COc1ccc(NS(=O)(=O)c2cccc(C(=O)N(C)CC(=O)Nc3ccc(C)cc3)c2)cc1	-3.6	17.9	1.0	-2.1	1.3	-3.5
N#CC(c1cccc(Cl)c1)c1ccc2c(C(F)(F)F)cc(C(F)(F)F)nc2n1 (stereo not given)	29.1	-6.6	-7.9	3.2	12.4	31.4*
COc1ccc(NC(=O)COc2cccc3c2OC(C)(C)C3)cc1OC	31.5*	-22.9	-19.2	1.7	12.4	16.8
CCCN1CCN(CCCNC(=O)c2cc3c(=O)[nH]c4ccccc4c3s2)CC1	12.5	9.9	-6.7	20.9*	0.4	-9.2
Nc1nc(SCC(=O)O)[nH]c(=O)c1NC(=O)c1ccccc1F	6.7	1.7	-1.3	-5.3	0.6	4.5
CCCc1cc(=O)[nH]c(SCC(=O)NCCN2C(=O)CSC2=O)n1	8.9	8.0	-0.9	-3.0	0.0	-10.1
COC(=O)C1CCN(C(c2ccc(OC)c(OC)c2)c2sc3nc(C)nn3c2O)CC1 (stereo not given)	36.1*	20.4	-8.0	1.0	5.2	8.2
COc1ccc(/C=C/c2cc(C(=O)O)c3ccccc3n2)cc1	4.5	4.8	0.2	8.0	21.3*	1.8
Cc1ccc(-c2nn(-c3ccccc3)cc2C(=O)Nc2cccc(S(=O)(=O)NC3=NCCC3)c2)cc1	11.1	-13.5	0.0	-3.7	1.2	34.4*
Cc1ccc(C2N(c3ccccc3)C(=S)N3CCCN23)cc1 (stereo not given)	85.0*	3.0	-24.6	-6.9	-0.2	-3.7
O=C(CN1CCCCCC1)Nc1ccc(Oc2ccccc2)cc1	42.0*	10.0	-22.5	-6.0	1.7	-15.2
CCOC(=O)C1CCN(C(=O)/C(=C/c2ccccc2)NC(=O)c2ccccc2)CC1	-10.3	11.7	1.2	-3.7	16.0*	-7.9
COc1ccc(N2C(=O)CC(N3CCN(S(=O)(=O)c4c(C)cc(C)cc4C)CC3)C2=O)cc1 (stereo not given)	-2.7	16.7	4.0	-3.0	2.1	-13.8
Cc1ccc(C)c(N2CCN(C(=O)CCn3c(=S)[nH]c4cc5c(cc4c3=O)OCO5)CC2)c1	-1.1	16.4	0.5	-4.8	0.9	-3.2
CN(C)C(CNc1ncnc2sc3c(c12)CCCC3)c1ccco1 (stereo not given)	10.2	-9.4	-6.3	-7.9	0.7	2.4
CN(C(=O)c1cc2ccccc2oc1=O)C1(C)CCS(=O)(=O)C1 (stereo not given)	1.6	12.4	6.2	-3.6	1.1	7.4
COc1ccc(CN2CCN(C(=O)C3CCC(CNS(=O)(=O)c4ccc(C)cc4)CC3)CC2)c(OC)c1OC (stereo not given)	17.6	-13.3	-8.8	-6.0	8.9	14.1
CC[C@H](C)Cc1cn([C@@H](CCCCNC(=O)OC(C)(C)C)C(=O)NCCCCCCCCCCC(=O)N2CCN(C(=O)OC(C)(C)C)CC2)nn1	47.8*	-6.1	-28.2	-2.3	5.4	-0.9
Cc1nonc1OCCNCCNc1ccccc1[N+](=O)[O-]	13.0	-12.1	-8.8	-0.5	0.1	27.0*
O=C1CCC(=O)N1c1nc2n(n1)C(c1ccccc1)C=C(c1ccc(Br)cc1)N2 (stereo not given)	0.6	5.9	3.8	-2.1	0.9	2.5
O=C1CCCN2N=C(SCC(=O)Nc3cccc(C(F)(F)F)c3)SC2=N1	26.6*	-11.1	-11.9	-3.0	15.0	26.0*
SMILES	CHRM1 antagonist	M1 PAM parental	M1 PAM	CHRM1 agonist	CHO-K1 Ca ag	CHO-K1 Ca antag
O=C(c1ccccc1)N(c1ccccc1)c1nccc2ccccc12	-8.2	13.8	5.3	-5.1	0.4	-0.7
Cc1ccc(NC(=O)c2cc(S(=O)(=O)N(C)C)ccc2N2CCCC2)cc1S(=O)(=O)N(C)C	31.8*	8.4	-21.3	-6.7	1.5	-2.8
CN(C)C(CNC(=O)c1ccc(NC(=O)c2cccs2)cc1)c1ccccc1 (stereo not given)	20.5	0.3	-24.8	-11.9	0.9	-1.9
Cc1ccccc1NC(=O)CNC(=O)c1ccc(C(F)(F)F)cc1	1.2	-11.9	1.6	6.0	0.1	2.8
COc1cccc(CNC(=O)CCC2CCCN(Cc3ccc4c(c3)CCO4)C2)c1 (stereo not given)	17.1	-6.8	-13.1	-7.3	-0.4	5.0
COc1cccc2cc(C(=O)NCc3ccccc3Br)c(=O)oc12	4.0	12.3	3.8	-3.7	0.1	-1.4
CN(C)S(=O)(=O)c1cccc(C(=O)OCC(=O)Nc2sccc2C(N)=O)c1	37.2*	-5.8	-12.4	3.2	20.9*	20.3
CC(CCc1ccccc1)NC(=O)CNc1cccc([N+](=O)[O-])c1 (stereo not given)	-0.5	2.5	-5.1	2.0	15.1*	-9.5
Nc1nc2c(ncn2[C@@H]2O[C@H](CNC(=O)[C@H](N)Cc3ccccc3)[C@@H](O)[C@H]2O)c(=O)[nH]1	-29.4	-4.2	2.9	-1.4	0.0	-3.9
CC(C)NC(=O)C(Sc1ccccc1)c1ccccc1 (stereo not given)	0.1	-7.7	5.8	-2.1	-0.1	23.8*
CC1(c2nnnn2Cc2ccccc2)CCC(=O)N1CCCn1ccnc1 (stereo not given)	·	0.0	·	·	0.9	-2.3
COc1ccc(C(CC(=O)c2ccccc2)S(=O)(=O)c2ccc(C)cc2)cc1 (stereo not given)	-15.7	16.2	8.8	-5.8	0.1	-11.6
Cc1ccc2nc(N(CCCN(C)C)C(=O)c3ccco3)sc2c1	-5.2	26.4	4.3	3.9	1.0	-6.2
O=S(=O)(c1ccc(C2CCCCC2)cc1)N1CCCC1	18.5	26.7	-9.2	-4.0	1.2	-9.0
CCOc1cccc(CN2CCCC(N3CCc4cc(OC)c(OC)cc4C3)C2)c1O (stereo not given)	17.9	11.4	-11.7	-8.8	-0.1	12.1
CCOc1cccc(Cc2c[nH]c(=O)[nH]c2=O)c1	-3.1	-7.7	1.4	-1.9	-0.4	-0.9

Source: PubChem BioAssay
